The results in this text go back to PubChem BioAssay AID602252 (Broad Institute, 2012).

Out of some 300,000 compounds screened, about 2,700 (0.9%) were called active. For the sample, actives were picked, then their nearest neighbours and some compounds at random. A number with no mark means an inactive call.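 The calls were made as follows: active = mean inhibition of at least 30% with at least half of replicates also reaching 30%; inconclusive = no clear call, values can overlap the other calls; inactive = the rest.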

In the test the target is Golgi-associated PDZ and coiled-coil motif-containing protein (Homo sapiens) (UniProt Q9HD26). The test is described as follows: untagged CAL PDZ binding inhibitors, primary screen, biochemical, fluorescence polarization, HTS (AID 602252).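 Also: 0% = DMSO neutral control and 100% = excess unlabeled competitor peptide PRC23.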 As to conditions: purified CAL PDZ, TMR-peptide fluorescence polarization, 1 h; at 24.9 µM; hits give high values.
A word on the inhibition: it is the drop in the measured response relative to a control, in per cent. As to `COc1cccc(OCc2cc(C(=O)N3CCN(C(=O)c4ccco4)CC3)no2)c1`, the inhibition was 139% (active).

Turning to `Cc1sc2ncnc(N3CCC(C(=O)Nc4ccc(F)cc4Cl)CC3)c2c1C`, the inhibition is -2.24%.

As for `CCn1c(-c2ccncc2)n[nH]c1=S`, the inhibition was -0.231%.

Consider `Cc1ccc(OCCNC(=O)c2cccc(S(=O)(=O)N3CCN(Cc4ccccc4)CC3)c2)cc1`, for which the inhibition was -4.14%.

In the case of `CC(C(=O)N1CCOCC1)N1c2cccc3cccc(c23)S1(=O)=O` (stereo not drawn), the inhibition was 0.599%.

Regarding `Cc1ccc(C(=O)Nc2ccc3c(c2)OCCO3)cc1S(=O)(=O)N1CCOCC1`, the inhibition is -4.3%.

Take `COc1ccc(/C=C2/CCCc3ccccc3C2=O)cc1`: the inhibition is 1.76%.

On to `CN(C(=O)c1cccc(NC(=O)Cc2ccc(NC(=O)C3CCN(C(=O)C4CCCCC4)CC3)cc2)c1)C1CCC1`, for which the inhibition was -2.99%.

Consider `CCCCNC(=O)C(C)N(CCN(C)C)C(=O)CCCCCN1C(=O)NC(c2ccc(Cl)cc2)C(C(=O)OCc2ccccc2)=C1C` (stereo not drawn), for which the inhibition is -7.11%.

Consider `O=C(C[C@H]1C[C@H](C(=O)N2CCOCC2)[C@@]2(CCC3CCCC3)c3[nH]c4ccc(Cl)cc4c3CCN2C1=O)NCc1ccco1`, for which the inhibition was 4.95%.

On to `C=CC[C@@H](CC(=O)N[C@@H](CO)Cc1ccccc1)C(=O)NCCOC(=O)[C@@H](CC=C)CC(=O)OC(C)(C)C`, for which the inhibition is -4.88%.

In the case of `CN(C)S(=O)(=O)c1cccc(NC(=O)Cc2ccsc2)c1`, the inhibition was 56.9% (active).

With `O=C(Nc1c(Br)cc2c(c1Br)Cc1cc([N+](=O)[O-])ccc1-2)C(Cl)Cl`, the inhibition is -7.68%.

Turning to `C=CCC[C@H](Cc1ccc(F)cc1)C(=O)OC[C@@H](NC(=O)[C@@H](CC=C)CC(=O)N[C@H](CO)Cc1ccccc1)C(C)(C)C`, the inhibition is 40.2% (active).

As for `COc1cccc(CN(C)CC(=O)Nc2ccccc2C(=O)Nc2ccccc2)c1`, the inhibition is -7.24%.

`CSc1ccccc1NC(=O)c1cnc2sc(C)cn2c1=O`: the inhibition is -2.14%.

On to `Cc1cc(C(F)(F)F)n2ncc(-c3ccccc3)c2n1`, for which the inhibition is 50.2% (active).

`O=c1c(Cl)c(NC2CC2)cnn1-c1ccccc1`: the inhibition was -0.978%.

`C=CC(=O)Nc1ccc(Nc2ccnc(Nc3ccc(N4CCN(C)CC4)cc3)n2)cc1`: the inhibition was -0.863%.

For `O=C(CSc1nnc(CNC(=O)c2ccc(F)cc2)o1)Nc1ccc2c(c1)OCO2`, the inhibition is 74.1% (active).

For `CCc1ccc(CN(C)C(C)C(=O)Nc2ccc(S(=O)(=O)N3CCCC3)cc2)cc1` (stereo not drawn), the inhibition is 2.24%.

For `O=[N+]([O-])c1cc2ccccc2nc1-c1ccccc1`, the inhibition is 3.37%.

For `COc1ccc(-c2oc3ncn(Cc4ccco4)c(=N)c3c2-c2ccc(OC)cc2)cc1`, the inhibition is 36.1% (active).

For the compound `CC(=O)c1c(C)[nH]c(C(=O)OCC(=O)Nc2cc(S(=O)(=O)N3CCCCC3)ccc2C)c1C`, the inhibition was -0.974%.

Consider `O=C1NCC(c2ccccc2)(c2ccccc2)C(=O)N1`, for which the inhibition is 41.9% (active).

In the case of `COc1ccc(/C=C/c2noc(-c3ccccc3OC(C)=O)n2)cc1`, the inhibition was 87% (active).

In the case of `COc1ccc(CNC(=O)C2CCN(S(=O)(=O)N3CCOCC3)CC2)cc1`, the inhibition is -1.68%.

Consider `COc1ccc(Cn2cc(CN3CCS(=O)(=O)N(Cc4ccc(-c5cccc(Cl)c5)cc4)C(C)C3=O)nn2)cc1` (stereo not drawn), for which the inhibition was -4.3%.

On to `Cc1nc(N)[nH]c(=O)c1Oc1cccc(C(F)(F)F)c1`, for which the inhibition is 71.1% (active).

With `Oc1ccc(-c2[nH]ncc2-c2nc3ccccc3s2)c(O)c1`, the inhibition was -4.79%.

For `O=C(CCc1ccccc1)Nc1nn[nH]n1`, the inhibition is -4.68%.

As for `COCC(=O)N(C)[C@H]1C[C@H]2c3cc(Oc4ccccc4C)ccc3CCN2C(=O)[C@H]1[C@H](C)O`, the inhibition was -3.46%.

For the compound `CCOc1ccc(CCNC(=O)COC(=O)C2CCN(S(=O)(=O)c3ccccc3)CC2)cc1OCC`, the inhibition is -1.05%.

Turning to `COc1ccc(CCNC(=O)c2ccc3c(c2)NC(=O)C(N2CCOCC2)S3)cc1OC` (stereo not drawn), the inhibition is -1.17%.

In the case of `CCCCN1CC(CO)Oc2cccc(F)c2S1(=O)=O` (stereo not drawn), the inhibition was -3.69%.

Turning to `Cc1ccc(S(=O)(=O)N2CCN(C(=O)COC(=O)/C=C/c3cccc(Cl)c3)CC2)c(C)c1`, the inhibition is -0.868%.

On to `O=C(OCC(=O)N1CCN(C(=O)c2ccco2)CC1)c1c(Cl)cccc1Cl`, for which the inhibition is -0.558%.

In the case of `Cc1[nH]n(-c2ccccc2)c(=O)c1N=Nc1ccccc1C(=O)N1CCCCC1`, the inhibition was -3.5%.

For `Cc1ccc(NC(=O)C2CCC(C(C)(C)C)CC2)cc1S(=O)(=O)N1CCOCC1` (stereo not drawn), the inhibition was -5.24%.

Turning to `COc1cc(/C=C2/C(=O)ON=C2C)ccc1OCc1cccc(F)c1`, the inhibition was 40.4% (active).

Take `O=C1NCC(Nc2ccccc2)C(=O)N1` (stereo not drawn): the inhibition was 1.56%.

As for `COc1cc(OC)c(C(=O)NNC(=O)c2ccc(NS(=O)(=O)c3cccs3)cc2)cc1OC`, the inhibition was -2.8%.

As for `CC/C(=C(/c1ccccc1)c1ccc(OCC[N+](C)(C)C)cc1)c1ccccc1`, the inhibition was 5.44%.

Consider `CS(=O)(=O)N(CC(=O)Nc1ccc(Cl)c(Cl)c1)C1CCCCC1`, for which the inhibition is 51.4% (active).

Regarding `Cn1cnnc1Sc1ccc(CN2CCN(C3CCCC3)C(CCO)C2)o1` (stereo not drawn), the inhibition is 2.66%.

On to `Cc1cccc(NC(=O)c2cccc(S(=O)(=O)N3CCCC3)c2)n1`, for which the inhibition is -2.35%.

With `CC(C)Cc1nnc(NC(=O)CCc2ccccc2)s1`, the inhibition was -1.93%.

Turning to `CS(=O)(=O)N1CCc2cc(C(=O)Nc3ccccc3Br)ccc21`, the inhibition was -1.26%.

Turning to `Cc1cc(S(=O)(=O)NCc2ccccn2)c(Cl)cc1Cl`, the inhibition was -2.31%.

`CC(C)N(C(=O)CSc1nnc(NC2CC2)s1)c1ccccc1`: the inhibition is 31.5% (active).

In the case of `N#CC1(Nc2ccc(-c3ccc(Cl)cc3)cc2)CCCC1`, the inhibition is -1.39%.

Consider `CN(C)S(=O)(=O)c1cccc(NC(=O)COC(=O)/C=C/c2cccs2)c1`, for which the inhibition is -0.792%.

`O=c1ccnc(Nc2ccc(Cl)cc2)[nH]1`: the inhibition was -6.21%.

As to `CN(C(=O)C1CCOC1)c1nnc(-c2cccnc2)s1` (stereo not drawn), the inhibition is 5.89%.

As to `O=S(=O)(NCCc1ccccn1)c1cc(Cl)cc(Cl)c1O`, the inhibition was -0.874%.

As for `Cn1c(-c2ccccc2)c[n+]2c1CCCCC2`, the inhibition is -4.71%.

For `O=C(Nc1ccc(F)cc1)C(=O)c1cn(CC(=O)N2CCOCC2)c2ccccc12`, the inhibition is 45.3% (active).

For `Cc1cccc(C)c1NC(=O)CNC(=O)C1CCCC1`, the inhibition was -2.92%.

Turning to `Cc1cccc(OCC(=O)Nc2ccc(C(=O)O)cc2NC(=O)COc2cccc(C)c2)c1`, the inhibition was -0.14%.

Regarding `CCNC(=S)Nc1cccc(Cl)c1C`, the inhibition is -2.42%.

Consider `CC1(C)N=C(N)NC(Nc2ccc(Cl)cc2)=N1`, for which the inhibition is 46.4% (active).

Take `CC1CCCCC1NCC(=O)Nc1ccccc1C(=O)Nc1ccccc1` (stereo not drawn): the inhibition is -1.41%.

For `CCOC(=O)c1sc2nc(C)[nH]c(=O)c2c1C`, the inhibition is -5.61%.

Regarding `COc1ccc(Nc2ncnc3ccc(Br)cc23)c(OC)c1`, the inhibition was -10.3%.

For `CCOC(=O)CSc1nnc(NC(=O)c2cccc(S(=O)(=O)N3CCCCC3)c2)s1`, the inhibition is -0.488%.

Regarding `CN(c1ccccc1)S(=O)(=O)c1ccc(NC(=O)COc2ccccc2)cc1`, the inhibition is -1.05%.

For the compound `O=C(N/N=C1\CCSC1)c1cc(Cl)ccc1O`, the inhibition was 39.8% (active).

`CC(C)NC(=S)N1CCN(C(c2ccccc2)c2ccccc2)CC1`: the inhibition was -1.91%.

As to `CCCN(CCC)S(=O)(=O)c1cc2c(cc1Br)CCN2C(=O)CC`, the inhibition was 0.953%.

Regarding `Fc1ccc(NC(=S)N2CCc3[nH]c4ccccc4c3C2)cc1`, the inhibition was 0.223%.

Take `O=C(Cc1ccc(NC(=O)C2CCCN(C(=O)CCc3ccccc3)C2)cc1)Nc1ccc(C(=O)N2CCOCC2)cc1` (stereo not drawn): the inhibition is -8.09%.

As for `O=C(O)C(=Cc1ccccc1[N+](=O)[O-])c1ccccc1`, the inhibition was -1.54%.

In the case of `COc1ccccc1-c1sc2ccccc2c1C#CC1(O)CCCCC1`, the inhibition is 0.068%.

For `CCO[C@H]1OC(C(=O)N2CCOCC2)=C[C@@H](c2ccc3c(c2)OCO3)[C@@H]1CCCO`, the inhibition is 31.2% (active).

Take `COCCNC(=O)C1CCN(S(=O)(=O)c2ccc3c(c2)OCCO3)CC1`: the inhibition is -1.23%.

As to `O=C(COC(=O)c1ccco1)Nc1ccc(Cl)cn1`, the inhibition was -5.62%.

As to `O=C1[C@@H](c2ccccc2)[C@@H](c2ccccc2)N1c1cccnc1`, the inhibition was -3.46%.

As for `Cc1ccc(S(=O)(=O)NCCC(=O)NCc2ccc(Cl)cc2)cc1C`, the inhibition is 66.1% (active).

For `COc1cc(C2c3cc4c(cc3C(O)C3COC(=O)C23)OCO4)cc(OC)c1OC` (stereo not drawn), the inhibition is -1.27%.

For the compound `COC(=O)c1ccc(NC(=O)Nc2ccc(C)cc2)cc1`, the inhibition was -0.88%.

On to `CCOC(=O)c1c(-c2ccccc2)csc1NC(=S)NC(=O)c1ccccc1`, for which the inhibition is -5.36%.

With `COc1ccc(C(=O)NCC(=O)N/N=C/c2ccc([N+](=O)[O-])s2)cc1OC`, the inhibition is 1.89%.

`Cc1c(NC(=O)CN(C)CC(=O)Nc2ccc(F)c(F)c2F)c(=O)n(-c2ccccc2)n1C`: the inhibition was -3.99%.

Take `Cc1ccc(NC(=O)CCC(=O)N2CCC(c3ccccc3)=N2)cc1S(=O)(=O)N1CCCCC1`: the inhibition was -3.11%.

`CC1CCCCC12NC(=O)N(CC(=O)OCc1c(F)cccc1Cl)C2=O` (stereo not drawn): the inhibition is -9.25%.

In the case of `O=C(O)c1cccc(S(=O)(=O)Nc2ccc(O)cc2Sc2nc3ccccc3s2)c1`, the inhibition was -1.01%.

With `COc1ccccc1N1CCN(/N=C\C(Br)=C\c2ccccc2)CC1`, the inhibition is 1.35%.

In the case of `OC(CNCc1ccc2c(c1)OCO2)COc1ccccc1` (stereo not drawn), the inhibition was -0.826%.
